JMJD2A Tudor inh = qHTS Assay for Inhibitors of JMJD2A-Tudor Domain | Potency, µM (series often up to 114 µM), inactives show top-dose activity change, negative = inhibition, most hits filed as inhibitors | AlphaScreen JMJD2A-Tudor / H3K4me3 peptide binding | AID 504339, 2011 | Lysine-specific demethylase 4A (Homo sapiens), O75164 | actives 4.4% (n = 390,000); further: on the % scale 0 is the no-effect control and ±100 the full control effect; nearly all actives have a fitted effect of over 50% in size
PLK1 PBD inh = qHTS for Inhibitors of PLK1-PDB (polo-like kinase 1 - polo-box domain): Primary Screen; Serine/threonine-protein kinase PLK1 (Homo sapiens), P53350; Plk1 PBD binding of FITC phosphopeptide, fluorescence polarization; actives 2.8% (n = 360,000); Potency, µM, for the others: max response, negative = inhibition, actives largely listed as inhibitors; AID 720504, 2013; further: series mostly up to about 57 µM; on the % scale 0 is the no-effect control and ±100 the full control effect; nearly all actives have a fitted effect of over 65% in size
BAZ2B block = qHTS Assay for Inhibitors of BAZ2B; AlphaScreen BAZ2B-H3K14Ac peptide displacement; Potency, µM (highest dose often 114 µM), without a hit: top-dose activity change, negative = inhibition, usual class: inhibitors; actives 4.4% (n = 360,000); Bromodomain adjacent to zinc finger domain protein 2B (Homo sapiens), Q9UIF8; further: on the % scale 0 is the no-effect control and ±100 the full control effect; nearly all actives have a fitted effect of over 60% in size
Target sequence (Q9UIF8 whole entry, looked up, the tested form may be a part): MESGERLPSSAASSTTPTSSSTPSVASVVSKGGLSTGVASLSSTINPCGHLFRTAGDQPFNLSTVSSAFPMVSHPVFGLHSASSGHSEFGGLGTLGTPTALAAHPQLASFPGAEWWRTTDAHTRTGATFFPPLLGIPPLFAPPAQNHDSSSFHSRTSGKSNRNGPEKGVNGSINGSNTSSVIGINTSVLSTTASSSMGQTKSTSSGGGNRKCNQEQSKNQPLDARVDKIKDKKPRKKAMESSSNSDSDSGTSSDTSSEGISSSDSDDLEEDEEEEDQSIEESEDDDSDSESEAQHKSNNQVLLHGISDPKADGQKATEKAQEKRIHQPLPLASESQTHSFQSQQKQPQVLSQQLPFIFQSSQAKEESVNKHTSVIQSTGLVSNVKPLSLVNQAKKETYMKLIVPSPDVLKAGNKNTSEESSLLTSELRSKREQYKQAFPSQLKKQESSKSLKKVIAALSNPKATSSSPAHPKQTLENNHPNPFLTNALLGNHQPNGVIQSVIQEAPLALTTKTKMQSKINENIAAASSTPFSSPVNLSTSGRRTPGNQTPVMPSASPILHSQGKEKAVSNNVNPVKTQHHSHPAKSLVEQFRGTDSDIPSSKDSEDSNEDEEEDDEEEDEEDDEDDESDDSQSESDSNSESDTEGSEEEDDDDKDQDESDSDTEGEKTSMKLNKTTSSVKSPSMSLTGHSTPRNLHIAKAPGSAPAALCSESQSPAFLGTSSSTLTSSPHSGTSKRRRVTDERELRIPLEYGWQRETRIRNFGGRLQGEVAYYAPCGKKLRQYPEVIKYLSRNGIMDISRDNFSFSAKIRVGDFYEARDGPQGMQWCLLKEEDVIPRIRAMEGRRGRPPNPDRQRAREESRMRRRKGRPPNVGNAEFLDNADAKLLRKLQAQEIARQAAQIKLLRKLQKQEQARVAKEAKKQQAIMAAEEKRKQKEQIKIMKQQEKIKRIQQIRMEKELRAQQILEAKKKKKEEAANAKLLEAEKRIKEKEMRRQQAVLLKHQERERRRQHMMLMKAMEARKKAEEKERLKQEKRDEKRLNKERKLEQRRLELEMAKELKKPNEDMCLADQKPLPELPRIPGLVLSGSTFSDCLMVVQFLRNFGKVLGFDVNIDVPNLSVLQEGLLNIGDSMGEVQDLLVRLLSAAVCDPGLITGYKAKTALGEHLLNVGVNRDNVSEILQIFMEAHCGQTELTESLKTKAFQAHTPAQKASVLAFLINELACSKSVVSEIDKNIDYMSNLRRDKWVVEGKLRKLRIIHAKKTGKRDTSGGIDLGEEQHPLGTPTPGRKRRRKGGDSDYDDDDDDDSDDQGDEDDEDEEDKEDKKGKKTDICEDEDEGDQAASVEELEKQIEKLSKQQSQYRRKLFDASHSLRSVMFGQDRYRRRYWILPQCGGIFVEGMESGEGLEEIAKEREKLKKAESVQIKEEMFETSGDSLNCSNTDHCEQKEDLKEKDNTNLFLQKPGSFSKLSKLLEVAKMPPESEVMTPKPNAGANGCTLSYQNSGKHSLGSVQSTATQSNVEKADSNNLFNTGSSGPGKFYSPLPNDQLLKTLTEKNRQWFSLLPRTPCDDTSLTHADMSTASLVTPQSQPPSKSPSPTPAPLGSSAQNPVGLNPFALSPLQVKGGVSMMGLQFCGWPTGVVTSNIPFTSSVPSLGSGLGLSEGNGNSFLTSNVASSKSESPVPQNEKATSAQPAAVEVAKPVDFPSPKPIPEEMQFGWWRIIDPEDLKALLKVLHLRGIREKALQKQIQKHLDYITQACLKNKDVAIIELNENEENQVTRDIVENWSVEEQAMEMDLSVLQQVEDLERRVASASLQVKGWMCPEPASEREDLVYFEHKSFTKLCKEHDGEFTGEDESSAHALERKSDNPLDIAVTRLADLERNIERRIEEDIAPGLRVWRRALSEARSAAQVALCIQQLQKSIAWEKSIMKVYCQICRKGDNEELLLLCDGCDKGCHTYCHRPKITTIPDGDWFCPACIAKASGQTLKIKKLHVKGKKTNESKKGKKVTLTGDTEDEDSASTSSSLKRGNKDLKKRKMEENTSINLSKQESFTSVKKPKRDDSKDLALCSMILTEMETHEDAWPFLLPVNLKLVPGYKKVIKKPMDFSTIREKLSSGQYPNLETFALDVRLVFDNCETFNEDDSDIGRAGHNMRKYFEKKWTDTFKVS
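Complex of BAZ2B and biotin-H3K14Ac (50 nM apiece) forms over 30 min at RT, then faces library compounds up to 110 uM for another 30 min; AlphaScreen beads added, 20 min dark incubation, luminescence read.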
HP1b chromo inh = HTS for Inhibitors of HP1-beta Chromodomain Interactions with Methylated Histone Tails. AlphaScreen HP1-beta / biotin-H3K9me3 peptide binding. Potency, µM (highest dose often 114 µM), for the others: at the top dose activity change, negative = inhibition, usual class: inhibitors. actives 0.56% (n = 390,000). AID 540317, 2011; further: nearly all actives have a fitted effect of over 70% in size
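AlphaScreen: HP1-beta (50 nM) preformed 30 min with biotin-H3(1-18)K9me3 peptide (50 nM) in PBS pH 7.4, 0.01% Tween-20. Compound added for 30 min at RT, then streptavidin donor/nickel chelate acceptor beads (10 ug/mL) for 30 min.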
G9a block = qHTS Assay for Inhibitors of Histone Lysine Methyltransferase G9a | actives 8.8% (n = 350,000) | Histone-lysine N-methyltransferase EHMT2 (Homo sapiens), Q96KQ7 | G9a H3K9 monomethylation, AlphaScreen, 2 h | Potency, µM (highest dose often 102 µM), inactives show top-dose activity, negative = inhibition, most hits filed as inhibitors; further: on the % scale 0 is the no-effect control and ±100 the full control effect; nearly all actives have a fitted effect of over 75% in size
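Using a bead-based AlphaScreen, monomethylated H3K9 product from 2 h room-temperature reactions (G9a 20 nM, peptide 500 nM, SAM 20 uM) was detected with 0.5 ug/mL rabbit anti-H3K9me1 antibody.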
ALOX12 inh = Primary qHTS assay for inhibitors of human arachidonate 12S-lipoxygenase (ALOX12): Round 2. Polyunsaturated fatty acid lipoxygenase ALOX12 (Homo sapiens), P18054. purified 12hLO, xylenol orange hydroperoxide absorbance. Potency, µM (top dose mostly 108 µM), for the others: top-dose activity change, negative = inhibition, hits mostly inhibitors. actives 1.1% (n = 580,000); further: on the % scale 0 is the no-effect control and ±100 the full control effect
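Purified human 12hLO at 150 nM in 25 mM Hepes, 0.01% Triton X-100, pH 7.0, preincubated 15 min at room temperature with compound. Reaction started with 40 uM arachidonic acid, 30 min at room temperature. Hydroperoxide measured by Fe-xylenol orange, 573/405 nm absorbance ratio.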
An asterisk follows results filed as active; ? = inconclusive; nt = not tested or not shown; ! = not active in a repeat; [ ] = remark or other dose. A selection: hits, their analogues and other compounds. The true share with any hit is near 9%. The call rests on the fitted dose curve; in most records, active means well fitted curve in the direction sought with a large enough effect; inconclusive means small, poorly fitted or top-dose-only effect, or another doubt; inactive means no such curve, though single readings can be large; an effect the other way counts as inactive or inconclusive. Potency means the concentration at half of the fitted maximal effect.

SMILES | JMJD2A Tudor inh | PLK1 PBD inh | BAZ2B block | HP1b chromo inh | G9a block | ALOX12 inh
S=C(NCCc1ccccn1)NC1CCCCC1 | -4% | 0% | -3% | 28% | -5%[59 µM] | 21%
C=CCn1cnc2c(c1=O)c1nc3ccccc3nc1n2/N=C/c1cccc(OC)c1OC | -12% | -29% | 11% | 29% | ? | 1%
Cc1c(C#N)c(NC(=O)CN(CC(N)=O)C(C)C)n(Cc2ccco2)c1C | nt | nt | nt | nt | nt | -3%
COC(=O)Cn1cc(/C=N/NC(=O)COc2cccc3cccnc23)c2ccccc21 | -20% | 0% | -15% | 15% | ? | -21%
O=C(O)c1ccc(/C=C2/SC(=S)N(Cc3ccccc3)C2=O)cc1 | ? | ? | ? | 2% | ? | 0%
COc1cccc(C(=O)c2c[nH]c(C(=O)NCc3ccco3)c2)c1 | 0% | 0% | 6% | 25% | 6%[12.7 µM] | 69%
Cc1ccc(C)c(NC(=O)CN(CCc2ccccc2)S(=O)(=O)c2ccccc2)c1 | 9% | nt | 8% | 31% | 4%[59 µM] | -5%
NC(=O)C(CC(=O)O)NC(=O)[C@@H]1CCCCNc2c(I)cc([N+](=O)[O-])cc2C(=O)N[C@@H](CO)C(=O)NCC(=O)N1 (some centres not stated) | nt | nt | ? | nt | 28µM* | nt
COc1cc(C2Nc3ccccc3C(=O)N2NS(C)(=O)=O)c([N+](=O)[O-])cc1OC (configuration not stated) | 4% | -9% | 5% | 18% | ? | ?
O=C(CN1C(=O)N/C(=C\c2cccn2-c2cccc(C(=O)O)c2)C1=O)Nc1ccccc1F | -18% | nt | nt | nt | nt | nt
CCc1cc(=O)oc2c(CNCc3c(F)cccc3Cl)c(O)ccc12 | 2% | -4% | -2% | 44% | 13% | 2%
O=C(NCC1CC1)C1CCCN(C(=O)Cc2c[nH]c3ccccc23)C1 (configuration not stated) | nt | nt | nt | nt | nt | -1%
O=C(Nc1ccccc1)c1sc(N2CCOCC2)nc1-c1ccccc1 | -8% | 0% | -4% | 42% | 4% | -5%
O=S1(=O)c2ccccc2N(Cc2ccc(Cl)cc2)c2ccccc21 | -28% | nt | -16% | 50% | -22%[59 µM] | -7%
CC1=C(C(=O)Nc2ccccc2)C(c2ccc(C)o2)n2c(s/c(=C\c3ccco3)c2=O)=N1 (configuration not stated) | -13% | 0% | 50µM* | 19% | ? | -9%
O=C1NN(c2ccccc2)C(=O)/C1=C\c1ccccc1 | -15% | 8.4µM* | -21% | 33% | 40µM* | ?
CC1(C(=O)CSc2ncn[nH]2)CCC(=O)O1 (configuration not stated) | nt | nt | 89µM* | nt | 11µM* | nt
c1coc(CNC2CCCCC2)c1 | 7.1µM* | 2% | ? | -42% | ? | ?
Cc1ccc(S(=O)(=O)N2CCN=C2SCc2ccccc2)cc1 | 35% | 30µM* | 34% | 31% | 118% | -12%
CCN1CCN(C(=O)NC2CCCCC2)CC1 | 28µM* | -8% | ? | ? | nt | ?
O=[N+]([O-])c1cc(Br)c(O)c(C=Nc2ccc(N3CCOCC3)cc2)c1 | -24% | -15% | 35µM* | 7% | 35µM* | ?
O=C(O)c1cc([N+](=O)[O-])ccc1NCc1ccccn1 | 79µM* | -3% | 79µM* | 27% | 23%[2.33 µM] | -4%
CCC(=O)NC1=C(Nc2ccc(N)cc2)C(=O)c2ccccc2C1=O | -23% | -10% | ? | ? | 50µM* | 2%
CC1CCc2[nH]c3ccc(C(=O)N(C)CC(=O)Nc4ccccc4C(F)(F)F)cc3c2C1 (configuration not stated) | 50µM* | -11% | 50µM* | -28% | 17%[2.33 µM] | 3%
Cc1ccc(Cc2cnc(NC(=O)c3ccco3)s2)cc1 | -29% | -5% | -27% | 4% | 2%[59 µM] | 19%
SMILES | JMJD2A Tudor inh | PLK1 PBD inh | BAZ2B block | HP1b chromo inh | G9a block | ALOX12 inh
CCc1cc(C(=O)N2CCCC(C(=O)c3ccc(Oc4ccccc4)cc3)C2)n(C)n1 (configuration not stated) | -23% | -5% | -5% | 24% | 2% | -6%
CCN1CCc2c(sc(NC(=O)Cc3ccccc3)c2C(N)=O)C1 | -10% | -10% | 33% | 7% | nt | 0%
Cc1ccc2occ(CC(=O)N(Cc3ccc(N(C)C)cc3)C3CCS(=O)(=O)C3)c2c1 (configuration not stated) | ? | nt | 45µM* | -19% | 10µM* | 0%
CN(C)CCCNS(=O)(=O)c1ccc(NC2CCCCCC2)c([N+](=O)[O-])c1 | ? | -2% | ? | -6% | 71µM* | ?
C=CCn1c(COc2ccc(Cl)cc2)nnc1SCc1ccc(C#N)cc1 | ? | -8% | 3% | 59% | 28µM* | -3%
COc1ccc([C@H]2C[C@@H](O)[C@@H](O)[C@@H]2NC(=O)c2nc3ccccc3s2)cc1 | nt | nt | nt | nt | nt | 8%[176 µM]
Cc1cccc(Nc2nc(-c3ccc4c(c3)OCCO4)cs2)c1 | ? | -8% | 50µM* | -35% | 7.9µM* | ?
CCc1ccc2[nH]c(C(=O)Nc3ccc(C)c(F)c3)cc2c1 | -14% | ? | -6% | 32% | 7%[2.33 µM] | -23%
O=C(Cn1nc(C(F)F)cc1C(F)F)NNC(=S)Nc1ccc([N+](=O)[O-])cc1 | ? | -15% | -30% | -14% | 20µM* | ?
O=C(O)CCc1ccc(-c2ccccc2)n1-c1cccc(O)c1 | ? | -16% | -35% | -6% | ? | ?
COc1cccc(C2=Nn3c(nnc3-c3ccccc3OC)SC2)c1 | 79µM* | nt | nt | nt | nt | nt
C/C(=N\OCC(=O)Nc1ccc(OC(F)(F)F)cc1)c1ccc2c(c1)OCCO2 | 4% | -5% | 5% | 23% | 7%[59 µM] | -12%
OCCCNC(=S)Nc1ccc2nc(-c3ccccn3)c(-c3ccccn3)nc2c1 | -25% | -16% | 0% | 25% | -14% | -5%
NC(=O)c1ccc(SCC(=O)OCC(=O)NC2CCCCCCC2)c([N+](=O)[O-])c1 | ? | 24µM* | -23% | ? | ? | ?
COc1ccc(C(=O)Oc2c(C)occc2=O)cc1OC | -15% | -2% | 9% | 31% | 8%[12.7 µM] | 0%
